# In the supplement of paper PMC3334620:
# Over roughly 33,000 sequences, “E-score (-0.5 to 0.5)” has its median near -0.054; the highest 2% begin near 0.39. This excerpt belongs to a sample that is enriched for the highest values.
# Biological target: Ylr278c (UniProt Q05854)
# Assay: PBM E-score (8-mer binding enrichment) (E-score (-0.5 to 0.5)); higher = stronger / more preferred TF binding
# Details: protein concentration: 200 nM; construct: GST-DNA-binding domain
# Method: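 Universal 'all 10-mer' protein binding microarrays (Agilent AMADID 015681) probed with GST-tagged S. cerevisiae TFs (full-length or DBD) made by in vitro transcription/translation (PURExpress), about 100-200 nM. Bound TF was detected with fluorescent anti-GST. Each ungapped 8-mer (which stands for itself and its reverse complement) is scored by the PBM enrichment score (E-score), a modified Wilcoxon-Mann-Whitney statistic from -0.5 to +0.5, computed with the Universal PBM Analysis Suite. Scale: above 0.35 generally sequence-specific binding.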
# Sequence of UniProt Q05854 (Q05854 whole entry): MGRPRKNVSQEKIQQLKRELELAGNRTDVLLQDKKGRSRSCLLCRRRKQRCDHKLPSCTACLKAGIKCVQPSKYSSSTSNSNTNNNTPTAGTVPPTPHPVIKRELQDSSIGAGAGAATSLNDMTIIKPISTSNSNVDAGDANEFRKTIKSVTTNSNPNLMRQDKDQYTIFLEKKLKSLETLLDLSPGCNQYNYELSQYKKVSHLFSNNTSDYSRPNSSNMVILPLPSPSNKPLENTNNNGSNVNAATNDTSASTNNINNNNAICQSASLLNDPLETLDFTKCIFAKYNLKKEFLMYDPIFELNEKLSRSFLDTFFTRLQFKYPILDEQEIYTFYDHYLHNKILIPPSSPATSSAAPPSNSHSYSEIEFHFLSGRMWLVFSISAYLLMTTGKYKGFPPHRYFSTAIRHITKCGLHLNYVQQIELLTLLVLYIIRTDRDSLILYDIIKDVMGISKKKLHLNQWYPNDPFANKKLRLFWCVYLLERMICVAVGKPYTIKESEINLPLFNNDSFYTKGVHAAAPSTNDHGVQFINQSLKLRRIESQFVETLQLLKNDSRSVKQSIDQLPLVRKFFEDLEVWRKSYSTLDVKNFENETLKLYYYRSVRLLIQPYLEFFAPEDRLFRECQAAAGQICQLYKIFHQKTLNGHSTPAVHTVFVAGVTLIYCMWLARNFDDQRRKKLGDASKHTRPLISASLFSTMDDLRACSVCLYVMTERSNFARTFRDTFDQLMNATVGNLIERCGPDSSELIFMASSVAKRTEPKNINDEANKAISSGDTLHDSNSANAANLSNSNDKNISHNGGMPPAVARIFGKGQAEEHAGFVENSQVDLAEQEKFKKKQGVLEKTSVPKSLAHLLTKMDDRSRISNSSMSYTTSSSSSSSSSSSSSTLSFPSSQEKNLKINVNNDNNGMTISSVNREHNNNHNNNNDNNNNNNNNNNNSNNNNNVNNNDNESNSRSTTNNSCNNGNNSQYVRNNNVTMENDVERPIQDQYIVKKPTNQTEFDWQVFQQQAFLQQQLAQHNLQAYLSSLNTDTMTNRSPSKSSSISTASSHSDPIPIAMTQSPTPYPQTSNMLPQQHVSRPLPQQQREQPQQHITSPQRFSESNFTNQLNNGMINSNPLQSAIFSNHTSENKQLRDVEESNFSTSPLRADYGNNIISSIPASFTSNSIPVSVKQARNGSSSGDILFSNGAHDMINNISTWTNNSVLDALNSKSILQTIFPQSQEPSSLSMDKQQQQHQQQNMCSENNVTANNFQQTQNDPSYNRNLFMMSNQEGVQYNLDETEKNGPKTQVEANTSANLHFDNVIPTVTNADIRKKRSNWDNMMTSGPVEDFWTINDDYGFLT
row,Sequence,PBM E-score
1,AGACTCCC,-0.167
2,ATTCCCAA,-0.06
3,CTCGGATC,0.34
4,CGGACTTC,0.473
5,CAGGCGGA,0.327
6,ACTCCTAG,-0.114
7,GGAGAGTA,0.243
8,AACCCAGG,-0.176
9,ACTCCGGG,0.481
10,TTAACCAA,-0.136
11,GTGGAATA,0.0653
12,CCCCGGCA,0.318
13,CCAGCGCA,0.0176
14,AGGAGCAC,-0.0853
15,GTCCGCCA,0.293
16,AACCGAAT,0.133
17,CAGCACCC,-0.0668
18,ATAGTCTA,-0.141
19,CTACGGAG,0.398
20,ATTCCGTA,0.33
21,CCCGAAAA,0.294
22,ACACCGAC,0.26

row,Sequence,PBM E-score
1,CAGTGGCA,-0.225
2,CCACTCCC,0.0826
3,CCGCCGTA,0.354
4,CGGGATTA,0.406
5,CTCCGCAA,0.409
6,ATTTCGTA,-0.062
7,AGTCAACC,-0.0996
8,CTATCGGA,0.444
9,GCGATTCC,0.237
10,AAATCTTA,-0.149
11,ACCGATAA,0.269
12,CCTCCGCC,0.413
13,CACTTGCC,0.0403
14,GCGGCCGA,0.188
15,ACAAACTC,0.155
16,GTCTGTTA,-0.13
17,CGCAATTA,0.23
18,ATTTCATC,0.166
19,CCTCCGTA,0.37
20,CCGTCTCA,0.0735
21,CGCGGACC,0.386
22,AGATTGGG,0.0161

row,Sequence,PBM E-score
1,AGGTCCAA,-0.179
2,ACTCAATA,-0.101
3,ATTCCCGG,0.411
4,GAGCGCTC,0.0431
5,ACCGATCG,0.26
6,AAAAGCCG,0.388
7,GTTTAGGA,-0.122
8,ACCAGGAT,-0.0342
9,AACTCCGT,0.486
10,CGACTCCA,-0.0167
11,ACCGGACA,0.401
12,ATTCCAAC,-0.176
13,GCTCAGGA,-0.173
14,GCGCAGTA,0.0804
15,CAACACTC,0.133
16,ACCCCCGG,0.334
17,AGGATCCC,0.113
18,CTTACAGA,-0.0798
19,GTCACGGA,0.401
20,CTCTCCGA,0.394
21,AATTTCCG,0.448
22,ACGCCGGG,0.365

row,Sequence,PBM E-score
1,TCGGTCAA,0.0369
2,AGCCGGAC,0.407
3,GAGGAGGA,-0.246
4,GCCCATAC,-0.275
5,CAGTATCG,0.0195
6,TACCCGCA,0.157
7,ACCTCTCA,0.0413
8,ACCATAGA,0.00619
9,AGGAGAAG,-0.151
10,TCCTCCCA,0.0879
11,GCGGTGAC,0.0764
12,GAATCGGA,0.409
13,ATCCGGCA,0.369
14,AGGGAGAT,-0.207
15,ATAGTGAT,-0.203
16,CCTCCTAA,-0.122
17,CCCGGAGA,0.476
18,ACTACTAG,-0.0129
19,CGCCGTAA,0.28
20,AGAGTTAC,-0.362
21,GGCCGGAC,0.419
